A selection: hits, their analogues and other compounds. The true share with any hit is near 2%.
PfHsp40 yeast – rescue of yeast from PfHsp40 toxicity, primary screen, S. cerevisiae, ATP luminescence; S. cerevisiae expressing PfHsp40, growth rescue; growth rescue, % at 12.5 µM; 340,000 tested, 0.68% active; in the data active = growth rescue above about 28%, passing the limit was not always enough;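 also: yeast W303a lacking pdr1 and pdr3 grown in galactose medium; growth measured after three days at 30 °C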
PrPC TRFRET – inhibitors of human cell surface prion protein PrPC, primary screen, cell-based, TR-FRET | Major prion protein (Homo sapiens), P04156 | TR-FRET read-out | inhibition, % at 13.8 µM | 370,000 tested, 0.43% active | AID 720596, 2013; in the data active = inhibition above about 24%; also: 0% = median of the test wells and 100% = reference compound wells
PrP 5UTR inh – inhibition of PrP 5' UTR reporter expression | inhibition, % (test concentration not listed) | 340,000 tested, 0.35% active | AID 488862, 2010 | cell-based PrP 5' UTR mRNA reporter, plate reader; in the data active = inhibition above about 52%; also: 0 = median of the neutral control wells
CCHF vOTU inh-1 – CCHFV vOTU protease inhibitors, primary screen, biochemical, Pep-AMC substrate, fluorescence; AID 651958, 2012; Crimean-Congo hemorrhagic fever virus L polyprotein viral ovarian tumor (vOTU) protease …; 370,000 tested, 0.55% active; inhibition, % at 11.5 µM; also: 0% = vehicle wells with enzyme and 100% = no enzyme wells
BJeLR viability – MLPCN primary cell-based screen for lethality selective to Ras in HRASV12 cells. BJeLR (HRASV12) viability, CellTiter-Glo ATP luminescence, 48 h. inhibition, % (no concentration beside the values). 300,000 tested, 0.17% active; in the data active = inhibition above about 50%
Y pestis TopoI – Yersinia pestis topoisomerase I inhibitors, primary screen, biochemical, cleavage product accumulation, plate reader, single point; Y. pestis Topo-I cleavage product accumulation; activity, % at 10 µM; 360,000 tested, 0.064% active; in the data active = activity above about 50%, passing the limit was not always enough
CCHF vOTU inh-2 – CCHFV vOTU protease inhibitors, confirmation, biochemical, Pep-AMC substrate, fluorescence; shares compounds with CCHF vOTU inh-1; Recombinant CCHFV vOTU; inhibition, % at 11.5 µM; 1,900 tested, 17% active; AID 686976, 2013
Starred values were filed as active, the others as inactive; · = no result shown; + = active, no number. Rule as the data show it, unless noted: active = inhibition above about 30%; inactive = the rest.

SMILES | PfHsp40 yeast | PrPC TRFRET | PrP 5UTR inh | CCHF vOTU inh-1 | BJeLR viability | Y pestis TopoI | CCHF vOTU inh-2
CCc1cc(-c2onc(C)c2-c2cscn2)c(O)cc1OC | 2 | 6 | -22 | 31* | -6 | 9 | -7
COc1ccc(C(NC(C)=O)c2ccc3cccnc3c2O)c(OC)c1 (stereo not given) | -1 | · | 41 | · | 6 | -10 | ·
Nc1ccc(OCc2ccccc2)cc1[N+](=O)[O-] | 0 | -30 | -38 | 1 | · | -1 | ·
C[C@@H]1CCCN1c1cccc2c1S(=O)(=O)N1CC[C@@H](C1)O2 | · | -6 | · | -1 | · | · | ·
CCCCCCN1C[C@H](n2cc(COC(=O)c3ccccc3)nn2)[C@@H](O)C[C@@H]1c1ccc(Cl)cc1 | · | 4 | · | 32* | · | 19 | 11
Cc1ccc(NC(=O)Nc2cccc([N+](=O)[O-])c2)cc1F | 0 | 9 | -160 | 9 | 5 | 4 | ·
COc1ccc(-c2cc(C(=O)NN=Cc3ccccc3F)[nH]n2)cc1 | · | 12 | · | -2 | · | · | ·
CC(=O)O[C@@H]1/C=C/[C@](C)(O)C[C@@H](C)C/C=C/[C@H]2[C@H](O)C(C)=C(C)[C@H]3[C@H](Cc4ccccc4)NC(=O)[C@@]123 | · | · | · | · | 3 | · | ·
Cc1cc(C)nc(OC(=O)c2ccc(Cl)cc2Cl)n1 | · | 8 | · | 30* | -12 | · | -22
Nn1cnnc1N/N=C/c1cccc(Cl)c1Cl | -1 | -11 | 2 | 61* | 4 | -9 | -1
C#CCNC(=O)C[C@@H]1C[C@@]2(C(=O)OCC)CCCC=C2N(CCCCCCCC)C1=O | · | 0 | · | 31* | · | · | 15
CCn1c(=O)c(C(=O)NCCN2CCCCC2)c(O)c2ccccc21 | -1 | -3 | 10 | 34* | 0 | -5 | -12
CCC(=O)OC1CCC2C3CCC4CC(=O)C=CC4(C)C3CCC12C (stereo not given) | -3 | 3 | -2 | 30* | · | 39 | 10
CN1C(=O)c2cc(NS(=O)(=O)c3ccc(F)cc3)ccc2OC[C@H]2O[C@@H](CC(=O)NCC(F)(F)F)CC[C@@H]21 | · | 4 | · | -5 | · | · | ·
C=CCNC1=C(Cl)C(=O)c2ccccc2C1=O | 0 | -39 | -25 | 68* | -10 | -3 | 59*
CCN=C1NC(c2ccc(F)cc2)C(C(=O)OC)=C(C)N1Cc1cccc(C(F)(F)F)c1 (stereo not given) | · | -18 | · | 36* | · | · | -12
Cc1cc2cc(C(c3nnnn3Cc3ccco3)N3CCc4ccccc4C3)c(=O)[nH]c2cc1C (stereo not given) | -1 | -1 | -28 | 61* | 1 | 18 | -10
Nc1cccc2cnccc12 | -1 | -7 | -16 | 48* | · | 3 | -16
COc1cc(NC(=O)c2ccccc2)c(C)cc1NC(=O)CSc1nnc(-c2cnccn2)n1-c1ccc(C)cc1 | · | 0 | · | 8 | · | · | ·
CC(=O)c1c(C)[nH]c(C(=O)CN(C)CC(=O)Nc2ccccc2Cl)c1C | 0 | 1 | -12 | 7 | · | 6 | ·
CN=C1c2cc3cc(OC)ccc3n2CCN1Cc1ccccc1 | 1 | -9 | -9 | 37* | -9 | 3 | -9
C[C@@H]1CCN(C2CC2)S(=O)(=O)c2c(cccc2N2CC[C@@H](N(C)C)C2)O1 | · | -12 | · | 2 | · | · | ·
CCN(C(=O)CCc1cn(CC)c2ccccc12)c1ccc(Oc2cccnc2)cc1 | · | 5 | · | 31* | · | · | -3
COc1ccc(-n2c(SCC(=O)Nc3ccc4cn[nH]c4c3)nnc2-c2ccccc2)cc1 | · | -4 | · | 9 | · | · | ·
C=CCCC[C@H]1OC(=O)[C@H](C)NC(=O)[C@H](C(C)C)NC(=O)[C@@H]2CCCN2C(=O)[C@H](Cc2ccccc2)OC(=O)[C@@H](C(C)C)N(C)C(=O)[C@H](C(C)C)NC(=O)C1(C)C | · | 12 | · | 30* | · | · | 6
O=C(CSc1ccc(Br)c2cccc(Cl)c12)Nc1ccc(S(=O)(=O)Nc2nccs2)cc1 | 3 | 20 | -9 | 36* | 2 | 31 | 13
CCOc1ccc(-n2c(SCC(=O)NN=Cc3ccc(C(=O)O)cc3)nnc2-c2cccnc2)cc1 | · | 3 | · | 1 | · | · | ·
CN1[C@@H](Cc2ccccc2)COc2cccc(N3CCCC3)c2S1(=O)=O | · | 7 | · | 5 | · | · | ·
COC1=C(Br)C(=O)c2nc(C)ccc2C1=O | · | -21 | · | 115* | · | -10 | 83*

Screening results as filed in PubChem BioAssay.
